Measurements as given in PubChem BioAssay (NCI).
This is part of a sample that, as a whole, favours compounds with a hit. Of some 79,000 tested, about 15% had one in any assay. No stated cut-off is given here; in the data, active means growth inhibition above about 70%; inactive means the rest.

Experiments:
[1] = NCI Yeast Anticancer Drug Screen. Data for the rad50 strain (AID 155);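 further: 0% = growth of vehicle-only cultures of the same strain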; settings: S. cerevisiae rad50 strain growth inhibition; at 50.0 µM; hits give high values
How it was run: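 Inhibition values express reduced yeast growth in compound-treated cultures relative to vehicle-treated controls.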

[2] = NCI Yeast Anticancer Drug Screen. Data for the mec2-1 strain (AID 157); settings: S. cerevisiae mec2-1 strain, at 50.0 µM, hits give high values
How it was run: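 Compounds were applied to mec2-1 yeast cells. Their growth was then compared with that of vehicle-treated cultures to give growth inhibition.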

[3] = NCI Yeast Anticancer Drug Screen. Data for the sgs1 mgt1 strain (AID 161);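 further: 0% = growth of cultures given vehicle only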; settings: S. cerevisiae sgs1 mgt1 strain, at 50.0 µM, hits give high values
How it was run: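 Percent growth inhibition was derived by comparing compound-exposed mutant yeast with vehicle-exposed cultures. The strain carries alterations in DNA damage repair.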

[4] = NCI Yeast Anticancer Drug Screen. Data for the cln2 rad14 strain (AID 165);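 further: 0% = growth equal to vehicle treated cultures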; settings: S. cerevisiae cln2 rad14 strain, at 50.0 µM, hits give high values
How it was run: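 Strain: cln2 rad14 yeast, altered in cell cycle control and DNA damage repair. Read-out: growth inhibition vs vehicle.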

[5] = NCI Yeast Anticancer Drug Screen. Data for the bub3 strain (AID 167); settings: S. cerevisiae bub3 mutant strain, at 50.0 µM, hits give high values
How it was run: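 Steps: expose the mutant yeast strain to compound; grow alongside vehicle-treated cultures; measure growth; express inhibition against the vehicle cultures.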

[6] = NCI Yeast Anticancer Drug Screen. Data for the mlh1 rad18 strain (AID 175); settings: S. cerevisiae mlh1 rad18 strain growth inhibition; at 50.0 µM; hits give high values
How it was run: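 A repair-deficient yeast strain is exposed to test compound, and growth is scored relative to vehicle-treated controls.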

Measured: growth inhibition

C1C[OH+]CCNCC[OH+]CC[OH+]CCN1.[Cl-].[Pt+4]
inactive: [1] -14.5% | [2] -29.2% | [3] 1.55% | [4] -9.05% | [5] 3.5% | [6] -16.2%

CCCNc1nc(C)nc2[nH]cc(C)c12
inactive: [1] 7.35% | [2] -5.1% | [3] -3.15% | [4] -31.1% | [5] -7.7% | [6] -7.65%

CCCCCC(=O)OCCOC
inactive: [1] -3.4% | [2] -15.2% | [3] -8.45% | [4] -46% | [5] -38.1% | [6] -13.7%

Cc1ccc(Cl)cc1NC(=O)Nc1ccc(Cl)c(Cl)c1
inactive: [1] -13.1% | [2] -11.1% | [3] -4.25% | [4] -4.5% | [5] 18.2% | [6] -4.75%

CCCCCCCSc1nc2ccc(N=Cc3ccccc3O)cc2s1
inactive: [1] -9.8% | [2] -5.9% | [3] -16.9% | [4] -3.25% | [5] -0.9% | [6] -24.4%

c1ccc(-c2c3ccccc3c(-c3ccccc3)c3ccccc23)cc1
inactive: [1] 6.2% | [2] 5.95% | [3] 6.7% | [4] -3.75% | [5] 2.4% | [6] 19.7%

O=C(NC(=S)OC1CCCC1OC(=S)NC(=O)c1ccccc1)c1ccccc1 (centres undefined)
inactive: [1] -21.5% | [2] -12.6% | [3] -10.1% | [4] 14.5% | [5] -13.2% | [6] -33.7%

O=C(O)C12CCC(CC1=O)C2 (centres undefined)
inactive: [1] 5.8% | [2] 4.4% | [3] 11.3% | [4] 13.7% | [5] -2% | [6] 14.1%

CC(C)CCC(=O)C(C)C
inactive: [1] 19.7% | [2] -9.55% | [3] 13.2% | [4] 11.5% | [5] 10.8% | [6] 15.2%

O=C1C[C@@]23CCC4(CC2=CCC[C@H]3O1)OCCO4
inactive: [1] -16.9% | [2] -19.6% | [3] 3.2% | [4] 14.7% | [5] 17.5% | [6] -12.3%

O=C(CC/C=C(/CS(=O)(=O)c1ccccc1)S(=O)(=O)c1ccccc1)c1ccccc1
inactive: [1] 20.3% | [2] -15.1% | [3] -5.75% | [4] -24.1% | [5] -6.15% | [6] 13.4%

COc1ccc(C2CC(=O)N(c3ncccc3C)C(=O)C2)cc1
inactive: [1] -1% | [2] 6.9% | [3] -1.05% | [4] -21.1% | [5] -18.8% | [6] 3.65%

ONc1ccccc1
inactive: [1] 15.3% | [2] 6.1% | [3] 11.8% | [4] 16.7% | [5] 28.1% | [6] 16.6%

CC(C)N1CN(C(C(=O)N[C@@H]2C(=O)N3C2SC(C)(C)C3C(=O)O)c2ccccc2)CSC1=S (some centres undefined)
inactive: [1] 48.8% | [2] -15.4% | [3] 3.85% | [4] -7.95% | [5] -9.85% | [6] -11.2%

O=C(O)c1ccc2ccccc2c1C(=O)c1ccc(F)cc1
inactive: [1] 10.1% | [2] -1.6% | [3] 17.9% | [4] 18.3% | [5] 20.3% | [6] 3.1%

COc1ccc2c(c1)C1(C)CCCC(C)(C=O)C1CC2 (centres undefined)
inactive: [1] 5.5% | [2] -2.75% | [3] -3.65% | [4] -1.25% | [5] 10.4% | [6] 4.75%

C/C(=N\NC(=O)c1ccncc1)c1ccccc1Cl
inactive: [1] -23.3% | [2] -23.9% | [3] -16.1% | [4] -13.3% | [5] -75.8% | [6] -17.4%

COC(=O)c1nc(=S)[nH]c(C(=O)OC)c1C(=O)c1ccc(C)cc1
inactive: [1] -3.7% | [2] -7.15% | [3] 5.75% | [4] -14% | [5] 10.6% | [6] 21.4%

COc1ccc(-c2c(C#N)c(-c3ccccc3)n(NS(=O)(=O)c3ccccc3)c(=O)c2C#N)cc1
inactive: [1] -0.05% | [2] 40.7% | [3] 30.4% | [4] 8.45% | [5] 32.6% | [6] 42.1%

Cc1ccc(NCC(=O)N2CC(=O)Nc3ccccc32)cc1
inactive: [1] -28.6% | [2] -21% | [3] -35.2% | [4] -4.45% | [5] -23.2% | [6] -15.8%

CCOC(=O)/C=C\[C@H]1OC(C)(C)O[C@H]1[C@H](O)[C@H]1COC(C)(C)O1
inactive: [1] -22.3% | [2] -14.1% | [3] -15.4% | [4] 38% | [5] -11.8% | [6] -9.6%

Cc1ccccc1NC(=O)C(C)C
inactive: [1] 28.8% | [2] -5.7% | [3] 4.35% | [4] 11.3% | [5] 15.2% | [6] 7.2%

CCN(CC)CCOC(=O)c1ccc(N=Nc2cc(C(=O)O)ccc2O)cc1
inactive: [1] 14.8% | [2] -6.3% | [3] 4.1% | [4] -6.55% | [5] -0.8% | [6] -12.5%

CCCCc1ccc(O)c(CN(CC)CC)c1
inactive: [1] 10.8% | [2] -8.2% | [3] -11.6% | [4] -23.6% | [5] -6.8% | [6] -2.9%

CN(CCCCl)Cc1ccccc1
inactive: [1] 1.85% | [2] -26.8% | [3] -24.7% | [4] 1.35% | [5] -14.3% | [6] -7.55%

CC(C)(C)NC1=NCCNC(c2ccccc2)=C1
inactive: [1] -33.5% | [2] -52.2% | [3] -19.4% | [4] -4.65% | [5] -30.8% | [6] -23.9%

COc1ccc(C2C(Cl)C(=O)N2NC(=O)c2ccc(NC(C)=O)cc2)cc1 (centres undefined)
inactive: [1] -47.9% | [2] -20.8% | [3] -49.9% | [4] -9.35% | [5] -50% | [6] -54%

CC(=O)Nc1ccc(S(=O)(=O)Nc2c(N)[nH]c(=S)[nH]c2=O)cc1
inactive: [1] 14% | [2] 3.9% | [3] 1.25% | [4] -3.75% | [5] 9.5% | [6] 9.45%

C/C=C(\C)C(=O)OC1CC(C)(O)C(=O)C(OC(=O)/C(C)=C/C)C2(C)CCC(O)(C(C)C)C12 (centres undefined)
inactive: [1] -27.2% | [2] -30.1% | [3] -34.7% | [4] -16.8% | [5] -15% | [6] -24.8%

NC(=O)CCCC(=O)c1cccc([N+](=O)[O-])c1
inactive: [1] -14.2% | [2] 2.2% | [3] -16.9% | [4] -42.9% | [5] -1.25% | [6] -25.4%

O=c1oc2ccccc2c(O)c1C(c1cc(OCc2ccccc2)cc(OCc2ccccc2)c1)c1c(O)c2ccccc2oc1=O
inactive: [1] -12.1% | [2] -2.85% | [3] -2.1% | [4] -19.4% | [5] -11.7% | [6] -16.6%

ONc1ncnc2nc[nH]c12
inactive: [1] -8.65% | [2] 5.4% | [3] 3.8% | [4] -1.65% | [5] -2.45% | [6] -11.3%

CN1N=C(N)c2cn(C3OC(COP(=O)(O)O)C(O)C3O)c3ncnc1c23 (centres undefined)
inactive: [1] -16.2% | [2] 1.2% | [3] 4.7% | [4] -22.8% | [5] 11.3% | [6] -9.05%

CNC(=O)N(C)C(C)=O
inactive: [1] -6.15% | [2] -1.25% | [3] 0% | [4] -3.25% | [5] -5.15% | [6] 4.9%

COC(Cc1cc(C(O)(c2ccc(C(C)(C)C)cc2)c2cc(CC(OC)(c3cc(C(OC)(c4ccc(C(C)(C)C)cc4)c4ccc(C(C)(C)C)cc4)c(C)cc3C)c3cc(C(OC)(c4ccc(C(C)(C)C)cc4)c4ccc(C(C)(C)C)cc4)c(C)cc3C)c(C)cc2C)c(C)cc1C)(c1cc(C(OC)(c2ccc(C(C)(C)C)cc2)c2ccc(C(C)(C)C)cc2)c(C)cc1C)c1cc(C(OC)(c2ccc(C(C)(C)C)cc2)c2ccc(C(C)(C)C)cc2)c(C)cc1C
inactive: [1] -2.75% | [2] -1.25% | [3] 9.05% | [4] -30.6% | [5] 5.55% | [6] 23.6%

O=c1c2ccccc2c(=O)c2c1ccc1[nH]c3ccccc3sc12
inactive: [1] -7.15% | [2] -1.75% | [3] 7.6% | [4] -20.1% | [5] 6.2% | [6] -6.6%

CCCCOC1CCC(O)C2CCCCC12 (centres undefined)
inactive: [1] 5.15% | [2] -2.5% | [3] -1.9% | [4] -0.7% | [5] -0.95% | [6] 9.85%

CC1=NN(C(=O)CC(=O)Nc2cccc(Cl)c2)C(=O)C1N=Nc1ccc(S(=O)(=O)c2ccc(N=NC3C(=O)N(C(=O)CC(=O)Nc4cccc(Cl)c4)N=C3C)cc2)cc1 (centres undefined)
inactive: [1] 36.5% | [2] 15.2% | [3] 23.4% | [4] -1.9% | [5] -25.4% | [6] 22.4%

CCCCCCCCCCCCCCCCCCSc1ccc2ccccc2c1
inactive: [1] 37.5% | [2] -10.5% | [3] 20.4% | [4] -14.1% | [5] 0.6% | [6] -5.7%
